# Bioassay records from PubChem BioAssay.
# Most compounds without a hit are left out; they make up all but 4.7% or so of the library.
# HTT-AS act: activates huntingtin-antisense promoter activity; HEK293 HTT-AS promoter firefly luciferase reporter, 24 h; response scale: percent change from vehicle, -100% = no light; AID 1508624; Potency, µM (titrated, usually from 57.5 µM), without a hit: at the top dose activity change, positive = activation, usual class: activators; hit rate 0.24% among 48,000; further: potency means the concentration at half of the fitted maximal effect; nearly all actives have a fitted effect of over 55% in size
#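 Quantitative HTS used concentration series of up to 57.5 uM final on HEK293 luciferase reporter cells, 24 h at 37 degrees C. Readout was Dual-Glo firefly luminescence.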
# GPR32 ag: GPR32 (DRV1) agonism, beta-arrestin recruitment. O75388. CHO-K1 GPR32 beta-arrestin PathHunter luminescence, 90 min; zero percent set by DMSO-only wells. activation, % at 76.9 µM. hit rate 2.5% among 48,000. AID 1346428;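 active means activation of at least 60% and not above a set upper limit, about 1 call in 100 departs from these limits; inconclusive means activation of 40% to 60%, or above that upper limit; inactive means activation under 40%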; further: 0% is about no effect
#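 GPR32 activation in stably transfected CHO-K1 cells, detected as beta-arrestin recruitment by enzyme-fragment complementation. Compound exposure: 90 min, 37 °C.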
# FH mod: Identification of activators of human fumarate hydratase by quantitative high-throughput screening; AID 1347055, 2019; Potency, µM (top dose mostly 79.9 µM), without a hit: at the highest dose activity change, negative = inhibition, hits mostly inhibitors; FH coupled MDH/diaphorase resazurin fluorescence, 15 min; hit rate 0.22% among 54,000; further: potency means the concentration at half of the fitted maximal effect; on the % scale 0 is the no-effect control and ±100 the full control effect; the screen sought activators but most active calls are inhibition curves; nearly all actives have a fitted effect of over 45% in size
# Target sequence (P07954 whole entry, looked up): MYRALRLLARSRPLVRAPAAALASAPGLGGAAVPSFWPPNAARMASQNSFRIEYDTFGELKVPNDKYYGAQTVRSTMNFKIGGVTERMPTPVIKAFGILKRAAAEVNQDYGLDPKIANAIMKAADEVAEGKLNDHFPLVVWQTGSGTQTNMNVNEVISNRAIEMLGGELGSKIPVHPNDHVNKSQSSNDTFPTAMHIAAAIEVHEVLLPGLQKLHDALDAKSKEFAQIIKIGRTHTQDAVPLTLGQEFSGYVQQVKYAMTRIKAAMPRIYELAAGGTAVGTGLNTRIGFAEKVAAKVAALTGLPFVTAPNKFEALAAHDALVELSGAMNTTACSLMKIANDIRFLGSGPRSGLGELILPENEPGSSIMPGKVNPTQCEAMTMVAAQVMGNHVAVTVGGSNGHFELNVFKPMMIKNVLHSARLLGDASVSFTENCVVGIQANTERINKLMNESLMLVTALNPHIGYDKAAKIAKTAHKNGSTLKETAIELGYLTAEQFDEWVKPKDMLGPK
# HTT promoter inh: inhibitors of huntingtin promoter activity. Potency, µM (doses to about 57.5 µM), for the others: top-dose activity change, negative = inhibition, actives largely listed as inhibitors. hit rate 0.93% among 48,000. AID 1508623. HEK293 HTT promoter firefly luciferase reporter, 24 h; further: potency means the concentration at half of the fitted maximal effect; nearly all actives have a fitted effect of over 50% in size
#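 Quantitative HTS used concentration series of up to 57.5 uM final on HEK293 luciferase reporter cells, 24 h at 37 degrees C. Readout was Dual-Glo firefly luminescence.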
# NTMT1 inhibitor: blocks human N-terminal methyltransferase 1 activity; Q9BV86; NTMT1 MTase-Glo SAH luminescence, purified enzyme; Potency, µM (doses to about 114 µM), without a hit: top-dose activity change, negative = inhibition, actives largely listed as inhibitors; hit rate 2.5% among 59,000; AID 1645870;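 further: potency means the concentration at half of the fitted maximal effect; plate controls were DMSO vehicle for no effect and no enzyme for full effect; nearly all actives have a fitted effect of over 65% in size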
# * marks the source's active call; other numbers are inactive results; ? = inconclusive; . = no result given; ! = a repeat was not active; [ ] = dose if it differs, or a comment. Unless noted, the call rests on the fitted dose curve; in most records, active means well fitted curve in the direction sought with a large enough effect; inconclusive means small, poorly fitted or top-dose-only effect, or another doubt; inactive means no such curve, though single readings can be large; an effect the other way counts as inactive or inconclusive.
SMILES,HTT-AS act,GPR32 ag,FH mod,HTT promoter inh,NTMT1 inhibitor
CCCNS(=O)(=O)Nc1ncnc(OCCOc2ncc(Br)cn2)c1-c1ccc(Br)cc1,-7%,.,-3%[53.3 µM],16%,8.6µM*!
O=c1cc(-c2ccc(F)cc2)nc(SCc2nc(-c3cccc(C(F)(F)F)c3)no2)[nH]1,-3%,-3,?,8%,14%
Cc1cccc(OCC(O)CNC(C)(C)C)c1C (centres undefined),-14%,-3,3%[53.3 µM],-4%,?
COC(=O)c1ccc(NC(=O)CSc2nc3cc4ccccc4cc3[nH]2)cc1,-9%,94*,-12%,-9%[11.5 µM],-2%
CN1CCc2cccc3c2C1Cc1ccc(O)c(O)c1-3 (centres undefined),.,15,14µM*,.,.
Cc1cc(C)cc(NS(=O)(=O)c2ccc3[nH]cc(C(=O)NCc4ccco4)c(=O)c3c2)c1,-58%,99*,-12%,?,11%
CN(Cc1ccc(C(C)(C)C)cc1)Cc1cccc2ccccc12,-15%,68*,1%[53.3 µM],2%,13%[57.5 µM]
Cc1ccc(NC(=O)Cn2c(=O)n(Cc3ccccc3)c(=O)c3sc4ccccc4c32)cc1,-9%,-8,2%,-2%,0%
c1cncc(-c2ccc3ncnc(NCc4ccc5c(c4)OCO5)c3c2)c1,.,.,.,.,-9%
COc1ccc(CNC(=O)Cc2c(C)c3cc4c(C)coc4c(C)c3oc2=O)cc1OC,-8%,-4,-4%,-5%,-8%
COCCNC(=O)C1CCN(C(=O)c2cc3sccc3n2Cc2ccc(Cl)cc2)CC1,-51%,5,-9%,?,-4%
COC(=O)c1ccc(C2Nc3c(C)cc(C)cc3C3C=CCC32)cc1 (centres undefined),-10%,79*,-2%,-6%,34%
Cc1cc(C2CCCCC2)n(O)c(=O)c1,-24%,77*,13%[53.3 µM],?,?
O=C(Nc1ncc([N+](=O)[O-])s1)c1cccs1,-77%,-40,0%[53.3 µM],-26%,40µM*
Nc1c(C(=O)Nc2ccc(Br)cc2)sc2nc(-c3ccncc3)ccc12,6%,-20,-7%,-3%,-18%
NC1(c2ccc(-c3nc4ccn5c(=O)[nH]nc5c4cc3-c3ccccc3)cc2)CCC1,-25%,-7,7%,?,50µM*!
COc1cccc(CNC(=O)Cn2c(SCC(=O)Nc3ccc(F)cc3)nc3ccccc32)c1,-27%,46,-14%,?,?
COc1cc(Nc2ncc3c(n2)CCN(Cc2cc(F)cc(F)c2)C3)cc(OC)c1,-34%,-6,-3%,?,3%
O=C(Nc1cc(F)ccc1F)N1CCC(CN2CCOCC2)CC1,-3%,-9,6%,-11%,13%
CN(CCOc1ccc(C[C@H](Nc2ccccc2C(=O)c2ccccc2)C(=O)O)cc1)c1ccccn1,.,.,.,.,79µM*!
CCC(=O)Oc1ccc(/C=C(\C#N)c2nc3ccccc3[nH]2)cc1OC,?,31,-7%,16%,25µM*
COc1ccc(CNC(=O)CN2N=C(c3ccccc3)CCC2=O)c(OC)c1,-8%,-14,-1%,-14%,-17%
CCC(=C(c1ccc(O)cc1)c1ccc(OCCNC)cc1)c1ccccc1,-28%,.,-4%[53.3 µM],?,24µM*
Cc1ccc(-n2nc(C(=O)Nc3cccc(C#N)c3)c3c4ccccc4n(C)c3c2=O)cc1,9%,-2,-20%,-7%,12%
Cc1cc(Br)ccc1NC(=O)CN1C(=O)c2cccnc2Sc2ccccc21,-14%,-3,4%,-21%,79µM*
SMILES,HTT-AS act,GPR32 ag,FH mod,HTT promoter inh,NTMT1 inhibitor
O=C1CCCC2=C1C(c1ccccc1C(F)(F)F)N=C(Nc1nc3ccccc3o1)N2 (centres undefined),.,.,.,.,20%
Cc1nc2nc(C)c(CCC(=O)NCc3cccc(Cl)c3)c(C)n2n1,-18%,-3,-6%,1%,-9%
COC(=O)c1cc(Cl)ccc1NC(=O)CSc1ncc(S(=O)(=O)c2ccc(Br)cc2)c(=O)[nH]1,-6%,100*,?,-12%,79µM*
CCCCCCCCOc1ccccc1C(=O)Nc1ccc(C(=O)OCC[N+](C)(CC)CC)cc1,-25%,-56,-14%[53.3 µM],-17%,3.5µM*!
CCCn1c(=O)c2[nH]c(C34CC5CC3C[C@@H](C5)C4)nc2n(CCC)c1=O,-3%,.,12%[53.3 µM],4%,9%
CCCCNC(=O)CN1CCN(c2ccc(NC(=O)c3ccc(OC)cc3)cc2C(=O)O)CC1,-6%,2,8%,-11%,?
